Test results published in PubChem BioAssay.

Legend:
[1] = tested on: Botulinum neurotoxin type F light chain protease (Clostridium botulinum); experiment: Clostridium botulinum type F light chain protease inhibitors, microsphere substrate cleavage, validation (AID 588459); details: multiplex microsphere protease substrate cleavage assay, flow cytometry; at 10 µM; active compounds read high
[2] = target: Botulinum neurotoxin type A (Clostridium botulinum) (UniProt P0DPI0); experiment: BoNT/A light chain protease inhibitors, biochemical, multiplex microsphere flow cytometry, validation set (AID 588460); details: at 10 µM, active compounds read high
[3] = target: Lethal factor (Bacillus anthracis) (UniProt P15917); experiment: Bacillus anthracis lethal factor inhibition, microsphere flow cytometry protease assay, validation at 10 µM (AID 588461); details: multiplex microsphere protease cleavage assay, active compounds read high

Measured: inhibition

COc1cc2c(cc1NCc1ccc3c(c1)OCO3)oc1ccccc12
inactive: [1] -2.5% | [2] -0.9% | [3] -15.7%

CC12CCC(C(=O)N(CCC#N)CCC#N)(CC1=O)C2(C)C (configuration not stated)
inactive: [1] 2.1% | [2] -1.2% | [3] 1.5%

CC1(C)CC(C(CC(=O)N2CCCC2)Cc2ccccc2)CCO1 (configuration not stated)
inactive: [1] -0.7% | [2] 0.6% | [3] 3.1%

CC(CCCC(C)(C)O)NC(=O)c1ccc(OC2CCN(C(=O)C3CC3)CC2)cc1 (configuration not stated)
inactive: [1] 0.1% | [2] 0.7% | [3] 1%

O=C1CCCC(=O)C1=Cc1c[nH]c2ccccc12
inactive: [1] 3% | [2] 0.4% | [3] -6.4%

CC1=CC(C)(C)N2C(=O)C3(NCCc4c3[nH]c3ccccc43)c3cc(C)cc1c32 (configuration not stated)
inactive: [1] -0.9% | [2] -2.5% | [3] 0.2%

O=C(NCCN1CCCCC1)c1c(O)c2ccccc2[nH]c1=O
inactive: [1] 3.5% | [2] 0.4% | [3] -3.9%

N/C(=N\OC(=O)c1cccc(Br)c1)c1ccncc1
inactive: [1] 0.8% | [2] 0.4% | [3] -3.1%

Cc1ccc2c(c1)C(CCN)C(=O)N2Cc1ccccc1 (configuration not stated)
inactive: [1] -1% | [2] 0.7% | [3] 6.7%

C[C@H]([C@@H](N)C(=O)N[C@@H](C(=O)O)[C@@H]1O[C@H](n2ccc(=O)[nH]c2=O)[C@@H](O)[C@H]1O)[C@@H](O)c1ccc(O)cn1
inactive: [1] 0.3% | [2] -1% | [3] -3.6%

CC(=O)CCc1c(C)c2cccc(C)c2[nH]c1=O
inactive: [1] 4.3% | [2] 0.8% | [3] -3.4%

CSCCC(NC(C)=O)C(=O)Oc1ccc2c3c(c(=O)oc2c1)CCCC3 (configuration not stated)
inactive: [1] -3.3% | [2] -1.8% | [3] -1.8%

Cc1ccc(-n2cc(CNCCN3CCOC3=O)c(-c3ccc(F)cc3)n2)cc1
inactive: [1] -3.2% | [2] 1.5% | [3] -7.8%

CCc1cc2c(=O)c(-c3ccc4c(c3)OCCO4)coc2c(CN2CCCCC2C)c1O (configuration not stated)
inactive: [1] 2.5% | [2] 0.3% | [3] -1%

O=Cc1ccccc1Oc1ccccc1
inactive: [1] 0.2% | [2] -2.2% | [3] -0.3%

OC[C@H]1O[C@@H](n2cnc3c(Nc4ccccc4)ncnc32)[C@H](O)[C@@H]1O
inactive: [1] 1.4% | [2] -0.2% | [3] -2.1%

CCOC(=O)c1cc2cc3ccccc3cc2[nH]1
inactive: [1] 3.4% | [2] -0.1% | [3] 5.8%

COc1ccc(Br)cc1C(=O)Nc1ccc(C(=O)O)cc1
inactive: [1] 1% | [2] 1% | [3] -2.2%

Cc1c(OC(=O)CNC(=O)OC(C)(C)C)ccc2c3c(c(=O)oc12)CCC3
inactive: [1] -2.7% | [2] -0.5% | [3] -2.2%

O=C(O)C1CSC(c2ccc3c(c2)OCO3)N1 (configuration not stated)
inactive: [1] 3.1% | [2] 1.1% | [3] -0.7%

COC(=O)C1=NN(C(=O)c2cccc(Br)c2)C(O)(c2ccc(Cl)cc2)C1 (configuration not stated)
inactive: [1] 3.1% | [2] -0.5% | [3] 1.2%

COC1CCCCC1Nc1ccc(C)c(C)c1 (configuration not stated)
inactive: [1] 1.5% | [2] -0.1% | [3] -5.5%

CC(C)CCNC(=O)[C@H](CC(C)C)NC(=O)[C@H]1O[C@@H]1C(=O)O
inactive: [1] -3.8% | [2] 1.5% | [3] -3%

CC1(C)c2ccccc2N2CC(=O)NC21/C=C/c1ccco1 (configuration not stated)
inactive: [1] 3.2% | [2] 0.5% | [3] 0.4%

COc1cc2cc(C(=O)O)n(C)c2c(OC)c1OC
inactive: [1] 1.3% | [2] -0.4% | [3] 1.2%

COc1cc(OC)c(-c2nc3cnccc3n2C)cc1OC
inactive: [1] -2.3% | [2] -1.9% | [3] -1.6%

Cc1cccc(-c2ncc(CN3CCN(CC(C)C)C(CCO)C3)cn2)c1 (configuration not stated)
inactive: [1] 2.6% | [2] 0.9% | [3] 0.4%

CC(=O)Oc1ccc(C(=O)O)cc1OC(C)=O
inactive: [1] -0.7% | [2] 0.4% | [3] 2.4%

NS(=O)(=O)c1cc(C2(O)NC(=O)c3ccccc32)ccc1Cl (configuration not stated)
inactive: [1] -0.2% | [2] -1.6% | [3] -7.1%
